# Measurements taken from PubChem BioAssay AID1053205 (Broad Institute, 2014).
# Results with a measured potency or affinity are listed apart. Results filed as inconclusive are left out. The source made the active and inactive calls.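 How the source made its calls: active means compounds lowering the FRET ratio whose fitted half-maximal concentration is at most twice their top tested dose; inconclusive means flat partial drop between 30 and 70 percent, or bad fit; inactive means the rest.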
# Biological target: Voltage-dependent L-type calcium channel subunit alpha-1D (Homo sapiens) (UniProt Q01668)
# Assay: inhibitors of CaV1.3 ICDI-IQ binding, dose response, cell-based, HEK293, YFP-IQ/CFP-ICDI FRET, cherry-picks (AID 1053205)
# Conditions: HEK293 YFP-IQ/CFP-ICDI FRET ratio, 10 min; series mostly up to 35 µM
# Chain of Voltage-dependent L-type calcium channel subunit alpha-1D (Homo sapiens) (Q01668 whole entry, looked up): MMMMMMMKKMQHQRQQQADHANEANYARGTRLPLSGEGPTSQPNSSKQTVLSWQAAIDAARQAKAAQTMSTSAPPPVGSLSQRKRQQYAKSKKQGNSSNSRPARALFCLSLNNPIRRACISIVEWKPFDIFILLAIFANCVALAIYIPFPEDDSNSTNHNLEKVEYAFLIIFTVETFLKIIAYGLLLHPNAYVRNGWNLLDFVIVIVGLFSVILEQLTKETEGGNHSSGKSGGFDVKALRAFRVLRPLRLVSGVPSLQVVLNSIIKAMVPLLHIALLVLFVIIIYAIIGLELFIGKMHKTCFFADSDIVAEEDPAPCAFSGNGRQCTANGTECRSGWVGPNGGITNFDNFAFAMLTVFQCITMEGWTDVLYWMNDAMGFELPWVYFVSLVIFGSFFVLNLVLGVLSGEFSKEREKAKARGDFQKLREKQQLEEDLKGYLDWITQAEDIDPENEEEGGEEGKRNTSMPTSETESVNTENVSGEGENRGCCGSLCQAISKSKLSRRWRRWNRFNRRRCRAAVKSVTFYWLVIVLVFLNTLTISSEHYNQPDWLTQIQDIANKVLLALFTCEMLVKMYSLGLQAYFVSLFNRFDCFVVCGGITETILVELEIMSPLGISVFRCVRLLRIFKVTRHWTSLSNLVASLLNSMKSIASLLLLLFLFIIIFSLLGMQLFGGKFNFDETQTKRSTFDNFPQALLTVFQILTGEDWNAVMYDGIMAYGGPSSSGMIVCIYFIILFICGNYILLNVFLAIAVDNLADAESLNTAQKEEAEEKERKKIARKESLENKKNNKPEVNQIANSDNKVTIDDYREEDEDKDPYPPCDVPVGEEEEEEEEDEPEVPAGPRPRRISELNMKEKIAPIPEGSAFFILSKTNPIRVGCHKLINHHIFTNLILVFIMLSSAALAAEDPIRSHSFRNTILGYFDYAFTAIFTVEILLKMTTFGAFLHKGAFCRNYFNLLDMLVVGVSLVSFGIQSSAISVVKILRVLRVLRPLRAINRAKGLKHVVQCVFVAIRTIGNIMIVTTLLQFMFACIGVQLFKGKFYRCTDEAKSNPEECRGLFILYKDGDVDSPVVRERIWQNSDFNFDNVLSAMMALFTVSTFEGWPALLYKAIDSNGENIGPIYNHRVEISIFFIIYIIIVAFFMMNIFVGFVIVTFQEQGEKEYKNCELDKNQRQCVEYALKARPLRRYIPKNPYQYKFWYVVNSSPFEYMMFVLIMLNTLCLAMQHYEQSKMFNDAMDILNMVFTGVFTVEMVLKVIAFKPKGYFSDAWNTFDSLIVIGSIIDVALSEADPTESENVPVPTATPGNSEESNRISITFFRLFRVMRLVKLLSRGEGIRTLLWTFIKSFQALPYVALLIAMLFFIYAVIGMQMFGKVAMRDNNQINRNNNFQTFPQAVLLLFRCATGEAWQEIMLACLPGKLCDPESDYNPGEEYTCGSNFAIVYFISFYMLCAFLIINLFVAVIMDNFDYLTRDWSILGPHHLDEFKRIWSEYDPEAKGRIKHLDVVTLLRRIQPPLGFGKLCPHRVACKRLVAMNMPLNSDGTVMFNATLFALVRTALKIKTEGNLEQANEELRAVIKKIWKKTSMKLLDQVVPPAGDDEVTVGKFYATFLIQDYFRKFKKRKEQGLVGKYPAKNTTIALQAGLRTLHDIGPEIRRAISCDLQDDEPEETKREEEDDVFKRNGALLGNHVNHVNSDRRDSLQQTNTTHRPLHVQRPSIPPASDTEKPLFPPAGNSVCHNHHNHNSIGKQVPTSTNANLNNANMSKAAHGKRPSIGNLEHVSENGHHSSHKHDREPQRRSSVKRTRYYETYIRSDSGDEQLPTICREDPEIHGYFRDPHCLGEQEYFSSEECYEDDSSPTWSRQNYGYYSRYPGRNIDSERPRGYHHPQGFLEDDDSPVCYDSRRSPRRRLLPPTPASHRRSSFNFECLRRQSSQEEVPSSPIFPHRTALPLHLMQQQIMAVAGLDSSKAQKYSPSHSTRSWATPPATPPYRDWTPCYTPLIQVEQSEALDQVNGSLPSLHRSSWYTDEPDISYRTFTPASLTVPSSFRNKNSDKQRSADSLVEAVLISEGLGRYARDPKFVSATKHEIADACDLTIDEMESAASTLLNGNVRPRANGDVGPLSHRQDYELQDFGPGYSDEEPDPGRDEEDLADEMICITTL
row,SMILES,outcome
1,N#Cc1ccc(/C=C\c2nccc3c2[nH]c2ccccc23)cc1,inactive
2,COc1cc(C(=O)OCC(C)=O)cc(NC(=O)c2ccco2)c1OC,inactive
3,COc1ccc(-[n+]2c(C)cc(/C=C3\Sc4ccccc4N3C)cc2C)cc1,inactive
4,CCOCCCNc1c(CC)c(C)c(C#N)c2nc3ccccc3n12,inactive
5,CC(=O)Nc1cccc(-c2ccnc3c2CC(C(=O)NCc2cccc(Cl)c2)O3)c1 (configuration not stated),inactive
6,[O-]/[N+](=C/c1ccccc1)c1ccccc1,inactive
7,C/C(=N\NC(=O)CC#N)c1cc2ccc(O)cc2oc1=O,inactive
8,COc1ccc(Br)c(Cn2c(C)c(C(=O)NCc3ccc4c(c3)OCCO4)sc2=O)c1,inactive
9,CN1CCc2c(sc(NC(=O)C3CCCCC3)c2C(N)=O)C1,inactive
10,Cc1ccc(S(=O)(=O)Nc2ccc(Nc3ccccc3)cc2)cc1,inactive
11,COCCNC(=O)c1cc2c(=O)n3cccc(C)c3nc2n(Cc2ccncc2)c1=N,inactive
12,Cc1cc2cc(CNC(=O)c3ccco3)ccc2n1C,inactive
13,O=[N+]([O-])c1cccc(Nc2c3ccccc3nc3ccccc23)c1,inactive
14,O=c1oc2c(CN3CCN(CCO)CC3)c(O)ccc2cc1-c1ccccn1,inactive
15,N#Cc1c(NCCCO)nc(NCc2ccccc2)c2c1CCN(Cc1ccccc1)C2,inactive
16,O=C(Cc1csc(-c2ccccc2)n1)NCc1ccccc1F,inactive
17,Cc1c(O)ccc2cc(S(=O)(=O)c3ccccc3)c(=O)oc12,inactive
18,CCOC(=O)c1c2ccc(OCC(=O)NN)cc2n2ccccc12,inactive
19,Cc1ccc(NC(=O)Nc2ccnc(-c3cccnc3)n2)cc1,inactive

row,SMILES,outcome
1,O=C(c1cccc(Cl)c1)N1CCC(=O)N(C(COCc2ccccc2)Cc2ccccc2)CC1 (configuration not stated),inactive
2,Cc1cc(-n2c(=O)c(C#N)cc3c(=O)n4ccccc4nc32)no1,inactive
3,CCOC(=O)c1oc2c(CN3CCN(CCO)CC3)c(O)c(CC)cc2c(=O)c1-c1nc2ccccc2s1,inactive
4,O=C(c1ccccc1)N1CCN(c2ccc(NCc3ccc4c(c3)OCO4)cc2)CC1,inactive
5,CCCOc1ccc(NC(=O)c2c(-c3ccccc3)noc2C)cc1,inactive
6,CCOc1ccc(C(=O)c2cc3ccc(O)cc3oc2=O)cc1,inactive
7,CC(=O)N=c1c(C#N)cc2c(=O)n3ccccc3nc2n1CCCOC(C)C,inactive
8,Cc1ccc2nc3c(cc(C(=O)NCc4ccccc4)c(=N)n3CCCn3ccnc3)c(=O)n2c1,inactive
9,CC(=O)c1sc(N/N=C\c2ccc(N(C)C)cc2)nc1C,inactive
10,Cc1noc(C)c1S(=O)(=O)N(CC(=O)N1CCCCCC1)c1ccc(C(C)C)cc1,inactive
11,CCc1cccc(C)c1NC(=S)NCc1ccc2c(c1)cc(C)n2C,inactive
12,Cc1ccc(S(=O)(=O)CCC(=O)OCC(=O)Nc2cccc(S(=O)(=O)N3CCCCC3)c2)cc1,inactive
13,NC(=O)c1cc([N+](=O)[O-])ccc1NCc1cccnc1,inactive
14,Cc1ccc2c(c1)-c1c(cnn1CC(=O)Nc1ccccc1N1CCN(C)CC1)CO2,inactive
15,S=C(NCC1CCCO1)N1CCN(Cc2ccccc2Cl)CC1 (configuration not stated),inactive
16,CCN(c1ccccc1)S(=O)(=O)c1ccc(OC)c(NC(=O)CN(C)C)c1,inactive
17,C[C@H](NC(=O)c1nc[nH]c1C(=O)N[C@@H](Cc1ccccc1)C(=O)OC(C)(C)C)C(=O)OCc1ccccc1,inactive
18,CSc1ccc(Cn2c(C)c(C(=O)NCCC#N)sc2=O)cc1,inactive
